An excerpt weighted towards active compounds, which were near 3.8% of everything screened.
ADAM17 inh: inhibits human ADAM17; P78536; recombinant ADAM17, EDANS/DABCYL FRET peptide cleavage; inhibition, % at 6.95 µM; hit rate 0.83% among 370,000; AID 720648;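 active means inhibition above the mean of compounds lying between control limits plus 3 SD, set per campaign, cut at about 8.5% in these data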
proKLK7 act: proKLK7 (human) activation, primary screen; purified proKLK7, EDANS-DABCYL substrate fluorescence; 100% is mature enzyme control, 0% vehicle; activation, % at 7 µM; hit rate 0.9% among 370,000; AID 652039;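 active means activation above the mean of all tested compounds plus 3 SD, computed per campaign excluding outliers beyond control limits, cut at about 13% in these data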
rRNA inh HTS: inhibits bacterial ribosomal RNA function over humanized ribosomes; E. coli WT GFP vs humanized-ribosome RFP mutants, fluorescence, 24 h; active compounds read low; DMSO median 0, no signal -100; GFP signal change (wild-type ribosome), % (test concentration not listed); hit rate 1.6% among 350,000; AID 720706;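 active means significant combined selectivity score with lowered wild-type GFP, culture density cut under 30%, mutant RFP and density less affected; inactive means any of these conditions unmet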
FGF22 binding: shifts melting point of recombinant human FGF22. hit rate 1.5% among 340,000. Q9HCT0. recombinant FGF22 thermal shift, SYPRO orange fluorescence; percent of sucrose octasulfate shift, DMSO zero. activity (Tm shift, normalised), % at 9.99 µM;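 active means mean Tm shift, scaled 0 neutral to 100 positive control, at about 1.3% or above, every replicate too, limit read from the data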
Target sequence (Q9HCT0 whole entry, looked up): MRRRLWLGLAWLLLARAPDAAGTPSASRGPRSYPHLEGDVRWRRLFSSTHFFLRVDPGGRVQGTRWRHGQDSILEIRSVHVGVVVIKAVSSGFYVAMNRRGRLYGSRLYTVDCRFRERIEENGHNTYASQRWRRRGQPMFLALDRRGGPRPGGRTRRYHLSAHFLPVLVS
ADAM10 inh: inhibits human ADAM10 | recombinant ADAM10, EDANS/DABCYL FRET peptide cleavage, 3 h | inhibition, % at 7 µM | hit rate 0.62% among 370,000 | AID 720582;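 active means inhibition above a per-campaign cutoff equal to the mean of compounds falling between control-based bounds plus 3 SD, cut at about 20% in these data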
Target sequence (O14672 214-748 limits assumed): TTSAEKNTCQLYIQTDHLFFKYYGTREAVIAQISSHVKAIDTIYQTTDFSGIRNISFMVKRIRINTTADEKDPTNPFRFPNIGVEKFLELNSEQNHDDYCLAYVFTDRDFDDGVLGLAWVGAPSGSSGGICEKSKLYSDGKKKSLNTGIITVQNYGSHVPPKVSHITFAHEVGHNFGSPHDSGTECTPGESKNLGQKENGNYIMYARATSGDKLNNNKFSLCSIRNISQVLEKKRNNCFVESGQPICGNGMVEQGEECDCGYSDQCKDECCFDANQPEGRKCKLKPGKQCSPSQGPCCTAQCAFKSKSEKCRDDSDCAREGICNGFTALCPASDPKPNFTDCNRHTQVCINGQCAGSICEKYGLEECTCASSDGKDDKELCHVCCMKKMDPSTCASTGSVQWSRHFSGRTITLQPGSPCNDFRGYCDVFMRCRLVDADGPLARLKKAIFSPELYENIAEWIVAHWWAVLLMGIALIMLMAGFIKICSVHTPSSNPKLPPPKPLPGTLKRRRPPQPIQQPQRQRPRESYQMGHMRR
proKLK7 act conf: confirmation of human kallikrein-7 zymogen activators; purified proKLK7, EDANS-DABCYL substrate fluorescence; scaled: vehicle 0, mature enzyme 100; hit rate 68% among 3,200; shares compounds with proKLK7 act; AID 686949; activation, % at 7 µM;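 active means activation, as change over the incubation, above the mean of all tested compounds plus 3 SD, cut at about 13% in these data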
EDANS-DABCYL int: counter-screen for kallikrein-7 activators: EDANS-DABCYL optical interference | shares compounds with proKLK7 act | activation, % at 7 µM | AID 686952 | hit rate 80% among 3,200 | EDANS-DABCYL substrate fluorescence interference, no enzyme, 4 h; solvent 0%, active enzyme control 100%;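 active means activation above the all-compound mean plus 3 SD, ignoring values outside control-based bounds, cut at about 4.8% in these data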;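 further: value is the 4 h activation minus the activation read at time zero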
K7 EDANS ctr: counter-screen for kallikrein-7 activators: EDANS-DABCYL interference, dose response | EDANS-DABCYL peptide fluorescence interference, no enzyme | hit rate 20% among 250 | EC50, µM | shares compounds with proKLK7 act;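 active means compounds that raise the fluorescence signal in this interference counterscreen, with EC50 at or below 10 µM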;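 further: intact quenched peptide substrate alone read at 355 nm excitation and 520 nm emission; signal is fluorescence gain from T0 to T4 after four hours at room temperature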
Of the large screens only hits and unclear results are named; the others gave an inactive call (follow-up assays come after a bar, where shown).

CC(=O)Nc1ccc(-c2nc3ccc(NC(C)=O)cc3o2)cc1	proKLK7 act 33 | proKLK7 act conf 26 | EDANS-DABCYL int 16 | K7 EDANS ctr inactive
C=CCN(c1ccccc1)S(=O)(=O)c1cccc(C(=O)Oc2ccc3c(C)cc(=O)oc3c2)c1	proKLK7 act 42 (no result: rRNA inh HTS, FGF22 binding) | proKLK7 act conf 405 | EDANS-DABCYL int 422
CC[C@@]12C(=O)N(c3ccccc3)C(=O)N1[C@H](c1cccc(C)c1)[C@@H]1C(=O)N(Cc3ccccc3)C(=O)[C@@H]12	none
CCNC(=O)N(C)[C@H]1C[C@H]2c3[nH]c4ccccc4c3CCN2C[C@H]1[C@H](C)O	proKLK7 act 17 | proKLK7 act conf inactive | EDANS-DABCYL int inactive
CCOC(=O)CC(=O)CSc1nc2c(c(C)c1C#N)CCC2	proKLK7 act 45 (no result: rRNA inh HTS, FGF22 binding) | proKLK7 act conf 75 | EDANS-DABCYL int 70
CCC(=O)Nc1ccc2c(c1)C(=O)N(C)C[C@H](OC)[C@H](C)CN(C(=O)C1CC1)[C@@H](C)CO2	none (no result: ADAM17 inh, proKLK7 act, ADAM10 inh)
O=C(Cc1ccncc1)NCC[C@H]1CC[C@H](NC(=O)C2CCOCC2)[C@@H](CO)O1	none (no result: ADAM17 inh, proKLK7 act, ADAM10 inh)
CO[C@H]1CN(C)C(=O)c2cc(NC(C)=O)ccc2OC[C@H](C)N(Cc2cccnc2)C[C@@H]1C	none (no result: ADAM17 inh, proKLK7 act, FGF22 binding, ADAM10 inh)
Cc1ccc(C=Nc2ccccc2C(N)=O)s1	proKLK7 act 17 (no result: rRNA inh HTS, FGF22 binding) | proKLK7 act conf inactive | EDANS-DABCYL int 14
Cc1nc(NC(=O)c2cc3c(C)nn(-c4ccccc4)c3s2)sc1C(=O)Nc1ccccc1	none (no result: rRNA inh HTS, FGF22 binding)
CCN(CC)CCCNc1ccc2ncn3c4ccc(O)cc4c(=O)c1c23	proKLK7 act 71.0 | proKLK7 act conf inactive | EDANS-DABCYL int 28.4
COc1ccc(CN2CC3(CCN(C(=O)Nc4cccc(F)c4)CC3)c3c([nH]c4cc(OC)ccc34)[C@@H]2CO)cc1	none (no result: ADAM17 inh, proKLK7 act, FGF22 binding, ADAM10 inh)
Cc1ccc(S(=O)(=O)N(C)C[C@H]2Oc3ccc(NC(=O)CCN4CCOCC4)cc3C(=O)N([C@H](C)CO)C[C@@H]2C)cc1	none (no result: ADAM17 inh, proKLK7 act, ADAM10 inh)
CC[C@]12c3[nH]c4cc(-c5ccco5)ccc4c3CCN1C(=O)[C@@H](CC(=O)NCCCOC)C[C@@H]2C(=O)N1CCN(C(=O)C2CC2)CC1	proKLK7 act 88.8 | proKLK7 act conf 80.7 | EDANS-DABCYL int 94.3
O=C(O)c1cc2ccc(O)cc2oc1=O	proKLK7 act 104.4 | proKLK7 act conf 65.2 | EDANS-DABCYL int 73.4
CCN(CC)Cc1c(O)ccc2c(=O)c(-c3ccccc3)coc12	proKLK7 act 26 (no result: rRNA inh HTS) | proKLK7 act conf 23 | EDANS-DABCYL int 31
N#Cc1cc(C(=O)c2ccccc2O)cn(-c2nccs2)c1=O	proKLK7 act 12.9 (no result: rRNA inh HTS, FGF22 binding) | proKLK7 act conf 25.0 | EDANS-DABCYL int 23.4
CCNC(=O)Nc1ccc2c(c1)c(=O)n(C)n2CC=C(C)C	proKLK7 act 40 | proKLK7 act conf 33 | EDANS-DABCYL int 31
COc1ccc(/C=C(/NC(=O)c2ccccc2)C(=O)N/N=C/c2sccc2C)cc1	proKLK7 act 24 | proKLK7 act conf 152 | EDANS-DABCYL int 122
Cc1noc(C)c1NC(=O)Nc1ccc2c(c1)C(=O)N([C@@H](C)CO)C[C@H](C)[C@H](CN(C)S(=O)(=O)c1ccc(F)cc1)OCCCC[C@@H](C)O2	none (no result: ADAM17 inh, proKLK7 act, FGF22 binding, ADAM10 inh)
CSc1cc(/C=N/O)c(SC)s1	none (no result: rRNA inh HTS, FGF22 binding)
COc1cccc(NC(=O)N2C[C@@H](O)COC[C@H]3O[C@H](CC(=O)NCCCN4CCOCC4)CC[C@@H]32)c1	none (no result: ADAM17 inh, proKLK7 act, ADAM10 inh)
O=C(CC(=O)c1ccccc1)Nc1ccccc1	none
CCOC(=O)c1cc2ccc(OC(=O)c3ccco3)cc2oc1=O	proKLK7 act 100.6 (no result: rRNA inh HTS, FGF22 binding) | proKLK7 act conf 667.9 | EDANS-DABCYL int 658.7
Cc1ccc2c(c1)COc1c3ccc(C(=O)N[C@@H](C)CO)cc3nn1-2	proKLK7 act 14 | proKLK7 act conf inactive | EDANS-DABCYL int inactive
COc1ccc(NC(=O)Nc2ccc3c(c2)C(=O)N([C@@H](C)CO)C[C@H](C)[C@H](CN(C)S(=O)(=O)c2ccc(F)cc2)OCCCC[C@@H](C)O3)cc1	none (no result: ADAM17 inh, proKLK7 act, ADAM10 inh)
O=C(/C=C/c1ccc2c(c1)OCO2)Nc1nncs1	proKLK7 act 13 | proKLK7 act conf inactive | EDANS-DABCYL int inactive
CCCCCCC12C(=Cc3cc4c(cc31)OCCO4)c1cc(OC)c(OC)cc1C(CC(=O)OC)N2C(=O)OC (stereo unspecified)	proKLK7 act 17 | proKLK7 act conf inactive | EDANS-DABCYL int inactive
C[C@@H]1CN(C)C(=O)Cc2cc(N)ccc2O[C@@H]1CN(C)C	none (no result: ADAM17 inh, proKLK7 act, FGF22 binding, ADAM10 inh)
CC(C)NC(=O)Nc1ccc2c(c1)CC(=O)N([C@H](C)CO)C[C@@H](C)[C@@H](CN(C)Cc1ccc(C(F)(F)F)cc1)O2	none (no result: ADAM17 inh, proKLK7 act, ADAM10 inh)
O=C(O)c1ccc(N/N=C/C2=Cc3ccccc3OC2)cc1	proKLK7 act 14.5 | proKLK7 act conf inactive | EDANS-DABCYL int 11.0
Cc1cccc(-c2cccc3c4c([nH]c23)[C@@H]2C[C@H](N(C)C(=S)NCCc3ccccc3)[C@H]([C@H](C)O)CN2CC4)c1	none (no result: rRNA inh HTS, FGF22 binding)
N#Cc1ccc(-c2nc3ccc(Br)cn3c2Cc2ccccc2C(F)(F)F)cc1	none
CCC(=O)N1CC2(C1)[C@H](c1ccccc1)[C@H](CO)N2CC1CCOCC1	none (no result: ADAM17 inh, proKLK7 act, ADAM10 inh)
C[C@@H]1CN([C@H](C)CO)C(=O)c2cc(-c3ccc(C(=O)N(C)C)cc3)cnc2O[C@H]1CN(C)C	none (no result: ADAM17 inh, proKLK7 act, ADAM10 inh)
Cc1ccc2nc3[nH]c(=O)[nH]c(=O)c3c(N)c2c1	none
COc1ccccc1S(=O)(=O)Nc1ccc2c(c1)OC[C@H](C)NC[C@H](C)[C@@H](OC)CN(C)C2=O	none (no result: ADAM17 inh, proKLK7 act, ADAM10 inh)
CCOC(=O)CC(=O)CSc1nc(C)cc(C)c1C#N	proKLK7 act 41 (no result: rRNA inh HTS, FGF22 binding) | proKLK7 act conf 61 | EDANS-DABCYL int 74
COCCCn1c(=N)c(C(=O)NC2CCCCC2)cc2c(=O)n3ccccc3nc21	proKLK7 act 150.5 (no result: rRNA inh HTS, FGF22 binding) | proKLK7 act conf inactive | EDANS-DABCYL int inactive
COc1ccc(OC)c2c(N3CC(C)OC(C)C3)cc(C(F)(F)F)nc12 (stereo unspecified)	proKLK7 act 14.6 (no result: rRNA inh HTS, FGF22 binding) | proKLK7 act conf 13.4 | EDANS-DABCYL int 12.1
CC1CN(C(=O)c2cc3c(=O)n4ccccc4nc3s2)CC(C)O1 (stereo unspecified)	proKLK7 act 26 (no result: rRNA inh HTS, FGF22 binding) | proKLK7 act conf 42 | EDANS-DABCYL int 40
O=C(c1ccc2c(c1)OCO2)N1C[C@H]2[C@@H](c3ccccc31)[C@@H](CO)N2CC1CCCC1	none (no result: ADAM17 inh, proKLK7 act, ADAM10 inh)
